Each structure is given as a SMILES string. Inconclusive results are not listed. A number with no mark means an inactive call. Calls of active or inactive are those of the source. The call rests on the fitted dose curve; in most records, active means well fitted curve in the direction sought with a large enough effect; inconclusive means small, poorly fitted or top-dose-only effect, or another doubt; inactive means no such curve, though single readings can be large; an effect the other way counts as inactive or inconclusive.

Experiment [1] can be described thus: qHTS of pediatric cancer cell lines to identify multiple opportunities for drug repurposing: Primary screen for SJ-GBM2 cells (AID 1347091). Further: potency means the concentration at half of the fitted maximal effect. Summed up: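 Cell viability, CellTiter-Glo luminescence; 500-1,000 cells/well, 8- or 11-point titration, 48 h compound exposure at 37 degrees C, 5% CO2. Controls: DMSO neutral, bortezomib 2.3 µM final as positive.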
Background: Quantitative high-throughput screening tests each substance at several concentrations.

The nature of experiment [2]: qHTS of pediatric cancer cell lines to identify multiple opportunities for drug repurposing: Primary screen for A673 cells (AID 1347092). Further: nearly all actives have a fitted effect of over 45% in size. Further: potency means the concentration at half of the fitted maximal effect. The essentials:
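Titration-based qHTS on A673 cells: MIPE compounds spanned 11 points (0.78 nM to 46 µM final), NPC compounds 8 points (0.59 nM to 46 µM final). Viability after 48 h was measured by ATP luminescence.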

Experiment [3] is described as follows: qHTS of pediatric cancer cell lines to identify multiple opportunities for drug repurposing: Primary screen for SK-N-MC cells (AID 1347093). Further: potency means the concentration at half of the fitted maximal effect. The essentials: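 Metabolically active cells were quantified by ATP-dependent luminescence (CellTiter-Glo, 15 min at room temperature) following 48 h treatment. Cells had been plated at 500-1,000 per well and settled for 5 h beforehand.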

The nature of experiment [4]: qHTS of pediatric cancer cell lines to identify multiple opportunities for drug repurposing: Primary screen for BT-37 cells (AID 1347094). Further: potency means the concentration at half of the fitted maximal effect. Summed up: (§1)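 Readout: CellTiter-Glo luminescence, 48 h treatment. Controls DMSO (neutral) and bortezomib 2.3 µM final (positive). Potency and efficacy taken from primary-screen concentration-response curves.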
Experiment [5] in a line: qHTS of pediatric cancer cell lines to identify multiple opportunities for drug repurposing: Primary screen for NB-EBc1 cells (AID 1347095). Further: potency means the concentration at half of the fitted maximal effect. The essentials:
as §1

A short description of experiment [6]: qHTS of pediatric cancer cell lines to identify multiple opportunities for drug repurposing: Primary screen for U-2 OS cells (AID 1347096). Further: nearly all actives have a fitted effect of over 50% in size. Further: potency means the concentration at half of the fitted maximal effect. Summed up:
(§2)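 Cells (500-1,000/well) rested 5 h, then received compounds for 48 h; metabolically active cells were measured by CellTiter-Glo luminescence. Final concentrations spanned up to 46 µM (MIPE, 11-point) or 0.59 nM-46 µM (NPC, 8-point) in primary screens, 11-point in follow-ups.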

Experiment [7] is described as follows: qHTS of pediatric cancer cell lines to identify multiple opportunities for drug repurposing: Primary screen for SK-N-SH cells (AID 1347098). Further: nearly all actives have a fitted effect of over 65% in size. Further: potency means the concentration at half of the fitted maximal effect. Summed up: as §2
A short description of experiment [8]: qHTS of pediatric cancer cell lines to identify multiple opportunities for drug repurposing: Primary screen for NB1643 cells (AID 1347099). Further: nearly all actives have a fitted effect of over 50% in size. Further: potency means the concentration at half of the fitted maximal effect. The essentials:
as §1

Experiment [9] can be described thus: qHTS of pediatric cancer cell lines to identify multiple opportunities for drug repurposing: Primary screen for LAN-5 cells (AID 1347100). Further: potency means the concentration at half of the fitted maximal effect. Summed up: as §2
A short description of experiment [10]: qHTS of pediatric cancer cell lines to identify multiple opportunities for drug repurposing: Primary screen for Saos-2 cells (AID 1347097). Further: nearly all actives have a fitted effect of over 40% in size. The essentials:
as §1

As to `CNC(=O)c1c(I)c(NC(=O)CCCCC(=O)Nc2c(I)c(C(=O)O)c(I)c(C(=O)NC)c2I)c(I)c(C(=O)O)c1I`, the Potency result in experiment [1], in [2], in [3], in experiment [4], in [5] and in experiment [6] was “inactive” throughout. Further, the Potency entry in experiment [7], in experiment [8] and in experiment [9] was “inactive” each time.
As for `Cc1c(Nc2ncccc2C(=O)O)cccc1C(F)(F)F`, the Potency result in [1], in experiment [2], in [4], in [6], in experiment [7] and in experiment [8] was “inactive” each time. Moreover, in [9], the Potency entry is “inactive”. For the same molecule, in [3], the Potency is 21100 nM (active).
For the molecule `COc1cccc2c1C(=O)c1c(O)c3c(c(O)c1C2=O)C[C@@](O)(C(=O)CO)C[C@@H]3O[C@H]1C[C@H](N)[C@H](O[C@@H]2CCCCO2)[C@H](C)O1`, the Potency in experiment [1] was 1330 nM (active); in experiment [2] it was 1060 nM (active); in experiment [3] it was 211 nM (active); in experiment [4], 246 nM (active); in experiment [5] it was 75 nM (active); in [7], 97 nM (active). The Potency in experiment [8] is 596 nM (active); in experiment [9], 266 nM (active).
As for `COC(=O)c1nc(Cl)c(Cl)nc1N`, the Potency in [1] is 5310 nM (active); in [2], 2110 nM (active); in experiment [3], 668 nM (active); in [4], 13800 nM (active); in experiment [5], 1330 nM (active); in [6], 13300 nM (active). Besides, the figures for the Potency in experiment [7] and in experiment [9] were 3440 nM (active) and 3350 nM (active), respectively.
On to `Nc1c(CC(=O)O)cccc1C(=O)c1ccc(Br)cc1`, for which the Potency result in experiment [1], in experiment [2], in experiment [3], in [4], in experiment [5] and in [6] was “inactive” in each case. Also, the Potency entry in [10], in [7], in [8] and in experiment [9] was “inactive” each time.
Consider `Nc1cc(-c2ccncc2)c[nH]c1=O`, for which the Potency entry in experiment [1], in [2], in experiment [3], in experiment [4], in experiment [6] and in experiment [7] was “inactive” each time. Further, in experiment [8], the Potency result is “inactive”.
For the molecule `NCCO`, the Potency entry in experiment [1], in experiment [2], in experiment [3], in experiment [4], in [5] and in experiment [6] was “inactive” throughout. In experiment [9], the Potency entry was “inactive”.
In the case of `COc1ccc(-c2cc(=S)ss2)cc1`, the Potency result in [1], in [2], in experiment [3], in experiment [4], in experiment [6] and in experiment [7] was “inactive” throughout. Besides, the Potency entry in [8] and in experiment [9] was “inactive” each time.
For `Cc1ccc2c(n1)Oc1ccc(C(C)C(=O)OCC(=O)N(C)C)cc1C2` (centres undefined), the Potency result in experiment [1], in experiment [2], in [3], in [4], in experiment [5] and in experiment [6] was “inactive” throughout. Also, the Potency result in [7], in experiment [8] and in [9] was “inactive” each time.
`CC(C(=O)O)c1ccc2c(c1)[nH]c1ccc(Cl)cc12` (centres undefined): the Potency entry in [1], in experiment [2], in experiment [4], in experiment [5], in [6] and in [8] was “inactive” throughout. Also, the Potency result in experiment [9] was “inactive”.
As for `CC(C(=O)O)c1ccc(C(=O)c2cccs2)cc1` (centres undefined), the Potency result in experiment [1], in experiment [2], in [3], in experiment [4], in experiment [5] and in experiment [6] was “inactive” in each case. The Potency result in experiment [7], in experiment [8] and in experiment [9] was “inactive” throughout.
With `CCCCCCCC/C=C/C(=O)O`, the Potency result in experiment [1], in [4], in [5], in experiment [6], in experiment [10] and in experiment [9] was “inactive” throughout. For the same molecule, the Potency in experiment [3] was 42200 nM (active).
In the case of `CN1CC(=O)N/C1=N/C(=O)Nc1cccc(Cl)c1`, the Potency result in [1], in experiment [3], in experiment [4], in experiment [5], in [6] and in experiment [10] was “inactive” each time. Besides, the Potency entry in [7], in experiment [8] and in [9] was “inactive” in each case.
Consider `Cc1ccc(O)c(-n2nc3ccccc3n2)c1`, for which the Potency result in experiment [1], in experiment [3], in experiment [4], in experiment [5], in experiment [6] and in [10] was “inactive” in each case. The Potency entry in [7], in experiment [8] and in [9] was “inactive” each time.
Consider `N=C(N)N`, for which the Potency entry in experiment [1], in experiment [3], in experiment [4], in experiment [5], in experiment [6] and in experiment [7] was “inactive” in each case. In addition, the Potency entry in [8] and in experiment [9] was “inactive” throughout.
In the case of `c1ccc2sc(SSc3nc4ccccc4s3)nc2c1`, the Potency entry in experiment [1], in experiment [3], in experiment [4], in experiment [5], in experiment [6] and in experiment [7] was “inactive” each time. Besides, the Potency result in [8] and in experiment [9] was “inactive” each time.
`C=CCCCCCCCCC(=O)O`: the Potency entry in [1], in [3], in [4], in experiment [5], in experiment [6] and in [7] was “inactive” each time. Also, the Potency result in experiment [8] and in experiment [9] was “inactive” in each case.
For the molecule `C[N+]1(C)[C@@H]2CC(OC(=O)[C@H](CO)c3ccccc3)C[C@H]1[C@@H]1O[C@@H]12` (some centres undefined), the Potency entry in experiment [1], in [3], in experiment [4], in [5], in experiment [6] and in [7] was “inactive” throughout. In addition, the Potency result in experiment [8] and in experiment [9] was “inactive” each time.
As for `Clc1ccccc1-c1nc(-c2ccncc2)no1`, the Potency result in [1], in [3], in experiment [4], in [5], in [6] and in experiment [8] was “inactive” each time. In addition, the Potency entry in experiment [9] was “inactive”.

For the origin of these results see PubChem BioAssay (NCATS).
